Compound activity deposited in PubChem by several laboratories.
Anthrax LF prot – Bacillus anthracis LF protease inhibitors, primary screen, biochemical, multiplex microsphere, MLPCN library | multiplex microsphere protease cleavage assay | 360,000 compounds, 0.12% hits | AID 588501, 2011 | inhibition, % at 10 µM; note: plate controls were buffer without enzyme for full effect and enzyme alone for no effect
Target sequence (P15917 whole entry, looked up): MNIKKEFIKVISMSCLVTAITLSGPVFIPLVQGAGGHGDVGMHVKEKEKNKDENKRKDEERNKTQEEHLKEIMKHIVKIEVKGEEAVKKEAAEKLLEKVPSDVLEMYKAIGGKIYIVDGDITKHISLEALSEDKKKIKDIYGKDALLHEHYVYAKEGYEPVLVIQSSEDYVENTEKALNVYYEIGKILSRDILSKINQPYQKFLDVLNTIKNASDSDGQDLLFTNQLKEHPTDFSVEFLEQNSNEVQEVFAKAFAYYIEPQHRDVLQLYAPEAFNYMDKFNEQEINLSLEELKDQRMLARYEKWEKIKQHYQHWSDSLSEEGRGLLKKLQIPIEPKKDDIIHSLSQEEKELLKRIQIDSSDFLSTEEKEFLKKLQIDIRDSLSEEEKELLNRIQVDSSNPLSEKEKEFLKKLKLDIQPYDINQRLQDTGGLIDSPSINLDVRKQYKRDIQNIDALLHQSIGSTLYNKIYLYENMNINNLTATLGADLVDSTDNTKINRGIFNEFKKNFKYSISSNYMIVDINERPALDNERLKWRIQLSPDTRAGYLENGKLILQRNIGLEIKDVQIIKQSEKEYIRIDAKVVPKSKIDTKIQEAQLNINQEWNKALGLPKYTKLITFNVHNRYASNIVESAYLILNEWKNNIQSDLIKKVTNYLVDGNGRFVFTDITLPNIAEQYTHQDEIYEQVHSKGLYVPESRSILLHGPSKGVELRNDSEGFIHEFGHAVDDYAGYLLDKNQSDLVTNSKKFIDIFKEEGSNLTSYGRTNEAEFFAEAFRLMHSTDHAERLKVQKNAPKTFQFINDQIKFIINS
Autofluor counter – compound fluorescence in toxin protease inhibitor counterscreen. compound autofluorescence counterscreen, microsphere flow cytometry; hits give high values. fluorescence intensity (test concentration not listed). 360,000 compounds, 3.1% hits; in the data active = fluorescence intensity above about 16000; inconclusive = no clear call, values can overlap the other calls
BoNT A protease – BoNT/A light chain protease inhibitors, primary screen, biochemical, flow cytometry, MLPCN library; 360,000 compounds, 0.17% hits; Botulinum neurotoxin type A light chain protease (Clostridium botulinum A str. ATCC 3502); inhibition, % at 10 µM; multiplex microsphere protease substrate cleavage; note: plate controls were buffer without enzyme for full effect and enzyme alone for no effect
BoNT F protease – BoNT/F light chain protease inhibitors, primary screen, biochemical, flow cytometry, MLPCN library. Botulinum neurotoxin type F light chain protease (Clostridium botulinum). inhibition, % at 10 µM. 360,000 compounds, 0.22% hits. Multiplex microsphere protease cleavage assay; in the data active = inhibition above about 35%, passing the limit was not always enough; inconclusive = no clear call, values can overlap the other calls; note: plate controls were buffer without enzyme for full effect and enzyme alone for no effect
3CLpro inhibitor – SARS-CoV 3CLpro protease inhibitors, primary screen, biochemical, quenched FRET | inhibition, % at 6 µM | recombinant SARS-CoV 3CLpro, quenched FRET peptide cleavage | 290,000 compounds, 0.14% hits | Replicase polyprotein 1ab (Severe acute respiratory syndrome coronavirus), P0C6X7 | AID 1706, 2009; in the data active = inhibition above about 12%
CCHFV vOTU inh – CCHFV vOTU protease inhibitors, primary screen, biochemical, Pep-AMC substrate, fluorescence. inhibition, % at 11.5 µM. 370,000 compounds, 0.55% hits; in the data active = inhibition above about 30%; note: 0% = vehicle wells with enzyme and 100% = no enzyme wells
BoNT-A LC CP1 – BoNT/A light chain protease inhibitors, confirmation, biochemical, flow cytometry, cherry pick 1 | 720 compounds, 3% hits | multiplex microsphere protease assay | inhibition, % at 10 µM | shares compounds with BoNT F protease | AID 602139, 2011; in the data active = inhibition above about 32%
BoNTF LC inh 1 – BoNT/F light chain protease inhibitors, confirmation, biochemical, flow cytometry, cherry pick 1; 720 tested, under 10 active; shares compounds with BoNT F protease; multiplex microsphere protease cleavage assay; AID 602140, 2011; inhibition, % at 10 µM; call rule not given here
LF protease CP1 – Bacillus anthracis LF protease inhibitors, confirmation, biochemical, multiplex microsphere, cherry pick 1. inhibition, % at 10 µM. multiplex microsphere protease cleavage assay. shares compounds with BoNT F protease. 720 tested, under 10 active; call rule not given here
* = called active by the depositor; ? = inconclusive; nt = no result shown. Shown are actives, neighbours in structure and some others; about 3.9% of the full set was active somewhere. Cut-off read from the data, not from the text of the source, unless noted: active = inhibition above about 30%; inconclusive = no clear call, values can overlap the other calls; inactive = below that.

SMILES	Anthrax LF prot	Autofluor counter	BoNT A protease	BoNT F protease	3CLpro inhibitor	CCHFV vOTU inh	BoNT-A LC CP1	BoNTF LC inh 1	LF protease CP1
CCCn1c(=O)c2c(nc3n2CCCN3Cc2ccccc2)n(C)c1=O	-10	2935	0	41*	0	1	-1	-4	-8
O=C1c2ccccc2C(=O)N1C1CCCCC1	50*	3825	-3	?	4	-12	2	0	1
CN1CCc2c(sc3nc(SCC(N)=O)n(-c4ccc(Cl)cc4)c(=O)c23)C1	-6	9910	66*	-41	1	-33	4	-7	1
O=S(=O)(Nc1cc(F)ccc1F)c1cccc2nsnc12	-3	3477	2	?	4	3	nt	nt	nt
CCOC(=O)c1cc(C(=O)c2cccs2)n2ccc(C(C)=O)cc12	28	3359	35*	7	1	-6	25	1	16
Cc1ccc(C(=O)Nc2ccc(S(=O)(=O)N3CCc4ccccc4C3)cc2)o1	-3	8089	4	36*	7	4	1	-2	-1
Cc1cc(C)c2[nH]c(=O)c(C(c3nnnn3C(C)(C)C)N(Cc3ccco3)CC3CCCO3)cc2c1 (centres undefined)	-3	20853*	0	0	-4	0	-1	-7	-3
Cc1ccc(CN2CCCCC(NC(=O)c3ccc(F)c(F)c3)C2=O)cc1 (centres undefined)	nt	nt	nt	nt	nt	4	nt	nt	nt
COc1ccc2[nH]c(C(=O)NCc3ccccc3)cc2c1	4	6195	0	5	6	-10	nt	nt	nt
Cn1c2ccccc2c(=O)c2c(=O)n(-c3ccccc3)c(-c3ccc(C(C)(C)C)cc3)nc21	36*	4082	4	?	1	-4	-2	0	2
Cc1cc2c(nc1C)CCCN2S(=O)(=O)c1ccc(F)cc1	nt	nt	nt	nt	nt	-6	nt	nt	nt
O=C(NCS(=O)(=O)c1ccccc1)c1ccccc1	-2	4447	2	36*	-2	9	1	2	4
NS(=O)(=O)c1ccc(NCc2c(F)cccc2Cl)cc1	-8	8836	38*	46*	2	-5	1	0	-3
COC(=O)CSc1nc(N)c2c3c(sc2n1)C(c1ccccc1)SC(c1ccccc1)C3 (centres undefined)	7	2397	30*	1	0	nt	2	2	-3
CCCCC(=O)C1CCN(Cc2ccccc2)CC1	-2	7263	0	33	4	6	1	-5	0
CCCn1c(SCC(=O)c2c[nH]c3ccccc23)nnc1-c1ccncc1	15	4586	53*	-24	5	-8	17	-9	17
CN(C)CCN(CC1CCCN(Cc2ccccc2F)C1)C(=O)c1ccc(Cl)cc1 (centres undefined)	9	3527	2	44*	-3	9	0	-4	0
COC(=O)c1ccc(-c2cccc(CN3CCN(c4ncc(Cc5ccccc5)cn4)CC3)c2)cc1	nt	nt	nt	nt	nt	5	nt	nt	nt
CCn1c(=O)c(C(=O)Nc2cccnc2)c(O)c2ccccc21	4	6137	5	40*	4	-1	-2	-3	1
CC(=O)Nc1ccc(NS(=O)(=O)c2cc(-c3n[nH]c(=O)c4ccccc34)ccc2C)cc1	-5	4333	5	41*	3	-6	-1	-5	-5
O=C(N/N=C/c1cccc(O)c1)c1ccc(NC(=O)C2CCCCC2)cc1	3	6725	-1	-2	2	19	nt	nt	nt
Cc1nnc(SCC(=O)Nc2ccc(N3CCOCC3)cc2)o1	0	3798	1	42*	0	9	-1	-2	2
C=CCNCc1ccc(OC)cc1OC	nt	nt	nt	nt	nt	-3	nt	nt	nt
